Experiment in all cases: DAPPL (digital affinity profiling via proximity ligation, sequencing); 10 mM Tris-HCl pH 7.5, 50 mM NaCl, 1 mM DTT, 4% glycerol, room temperature, 30 min; GST-TFs on glutathione beads, 16-mer random dsDNA library, 0.1% formaldehyde crosslink after washing; high values mean tight binding
Assay [1] addresses T1, FEV (Homo sapiens, UniProt Q99581 1-238).
T1 sequence: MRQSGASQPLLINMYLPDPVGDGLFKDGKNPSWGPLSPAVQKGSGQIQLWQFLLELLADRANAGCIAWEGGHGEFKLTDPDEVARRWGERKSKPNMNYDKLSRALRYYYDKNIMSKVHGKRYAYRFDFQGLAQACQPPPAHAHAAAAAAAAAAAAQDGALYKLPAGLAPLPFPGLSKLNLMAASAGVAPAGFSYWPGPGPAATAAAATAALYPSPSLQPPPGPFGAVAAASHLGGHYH
The conditions noted are these: protein: recombinant; tags: N-terminal GST; dsDNA, one strand shown. In short, it runs like this:
(§1)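 Binding signal is given per hexamer as its read frequency for a factor divided by its frequency in the tag-only sample. GST-fused human transcription factors were expressed in yeast, captured on glutathione beads, barcoded with DNA and pooled with that sample, then incubated with 200 nmole of a 16-mer random double-stranded DNA library in Tris/NaCl/DTT/glycerol buffer for 30 min at room temperature. The pools were then washed, crosslinked, proximity-ligated, amplified by PCR and sequenced on an Illumina NextSeq500.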

The target of assay [2] is ETV5 (Homo sapiens, UniProt P41161 1-510). Particulars: protein: recombinant; tags: N-terminal GST; dsDNA, one strand shown. In a few lines:
as §1

The target in assay [3] is HSF1 (Homo sapiens, UniProt Q00613 1-529). The conditions noted are these: protein: recombinant; tags: N-terminal GST; chain copies: 3; dsDNA, one strand shown. In a few lines: as §1
For assay [4], the target named is T2, SPIC (Homo sapiens, UniProt Q8N5J4 1-248).
T2 sequence: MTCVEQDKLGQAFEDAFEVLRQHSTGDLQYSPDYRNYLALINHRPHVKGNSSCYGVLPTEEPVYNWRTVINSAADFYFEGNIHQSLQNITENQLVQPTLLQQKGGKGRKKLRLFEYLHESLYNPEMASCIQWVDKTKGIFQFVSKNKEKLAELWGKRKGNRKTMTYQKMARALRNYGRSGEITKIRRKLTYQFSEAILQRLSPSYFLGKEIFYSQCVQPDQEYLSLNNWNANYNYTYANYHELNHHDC
Particulars: protein: recombinant; tags: N-terminal GST; dsDNA, one strand shown. In a few lines:
as §1

Assay [5] concerns the target ELF4 (Homo sapiens, UniProt Q99607 1-663). The conditions noted are these: protein: recombinant; tags: N-terminal GST; dsDNA, one strand shown. In short, it runs like this:
as §1

Assay [6] deals with T3, ELK4 (Homo sapiens, UniProt P28324-2 1-405).
T3 sequence: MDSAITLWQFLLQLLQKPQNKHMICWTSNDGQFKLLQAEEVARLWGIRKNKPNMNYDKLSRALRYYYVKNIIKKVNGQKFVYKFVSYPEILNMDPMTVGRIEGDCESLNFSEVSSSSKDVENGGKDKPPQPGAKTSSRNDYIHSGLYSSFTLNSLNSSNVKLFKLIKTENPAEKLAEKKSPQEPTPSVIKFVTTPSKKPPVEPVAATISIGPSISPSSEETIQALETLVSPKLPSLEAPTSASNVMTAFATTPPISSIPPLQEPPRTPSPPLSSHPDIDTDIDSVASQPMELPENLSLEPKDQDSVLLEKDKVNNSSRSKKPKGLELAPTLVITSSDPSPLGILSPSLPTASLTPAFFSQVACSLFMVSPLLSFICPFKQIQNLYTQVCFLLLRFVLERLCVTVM
The conditions noted are these: protein: recombinant; tags: N-terminal GST; dsDNA, one strand shown. In short, it runs like this:
as §1

The target in assay [7] is T4, ETV2 (Homo sapiens, UniProt O00321 1-342).
T4 sequence: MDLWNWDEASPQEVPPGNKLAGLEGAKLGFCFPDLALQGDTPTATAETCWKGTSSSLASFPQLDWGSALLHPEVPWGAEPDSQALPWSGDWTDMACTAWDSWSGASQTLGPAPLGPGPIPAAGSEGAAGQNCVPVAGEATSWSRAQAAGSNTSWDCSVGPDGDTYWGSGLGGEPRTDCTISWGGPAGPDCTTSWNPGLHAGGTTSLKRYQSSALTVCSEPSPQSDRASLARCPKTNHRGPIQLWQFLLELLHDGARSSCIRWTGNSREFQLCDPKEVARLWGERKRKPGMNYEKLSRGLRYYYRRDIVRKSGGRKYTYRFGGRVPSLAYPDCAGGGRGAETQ
Particulars: protein: recombinant; tags: N-terminal GST; dsDNA, one strand shown. In short, it runs like this:
as §1

The target of assay [8] is T5, ELF3 (Homo sapiens, UniProt P78545 1-371).
T5 sequence: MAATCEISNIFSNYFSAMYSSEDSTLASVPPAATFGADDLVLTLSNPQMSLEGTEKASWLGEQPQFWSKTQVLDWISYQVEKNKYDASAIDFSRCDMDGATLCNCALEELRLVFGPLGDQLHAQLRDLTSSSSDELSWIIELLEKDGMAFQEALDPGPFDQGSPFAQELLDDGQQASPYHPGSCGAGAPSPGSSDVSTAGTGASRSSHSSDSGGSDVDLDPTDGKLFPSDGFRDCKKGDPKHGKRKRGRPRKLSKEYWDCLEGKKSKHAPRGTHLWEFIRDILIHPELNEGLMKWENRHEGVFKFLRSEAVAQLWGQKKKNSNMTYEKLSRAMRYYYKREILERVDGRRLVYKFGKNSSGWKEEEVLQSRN
The conditions noted are these: protein: recombinant; tags: N-terminal GST; dsDNA, one strand shown. In short, it runs like this:
as §1

The target in assay [9] is CRX (Homo sapiens, UniProt O43186 1-299). The conditions noted are these: protein: recombinant; tags: N-terminal GST; dsDNA, one strand shown. In short, it runs like this:
as §1

For assay [10], the target named is ETV1 (Homo sapiens, UniProt P50549 1-477). Particulars: protein: recombinant; tags: N-terminal GST; dsDNA, one strand shown. In a few lines: as §1
The target in assay [11] is T6, ERF (Homo sapiens, UniProt P50548 1-548).
T6 sequence: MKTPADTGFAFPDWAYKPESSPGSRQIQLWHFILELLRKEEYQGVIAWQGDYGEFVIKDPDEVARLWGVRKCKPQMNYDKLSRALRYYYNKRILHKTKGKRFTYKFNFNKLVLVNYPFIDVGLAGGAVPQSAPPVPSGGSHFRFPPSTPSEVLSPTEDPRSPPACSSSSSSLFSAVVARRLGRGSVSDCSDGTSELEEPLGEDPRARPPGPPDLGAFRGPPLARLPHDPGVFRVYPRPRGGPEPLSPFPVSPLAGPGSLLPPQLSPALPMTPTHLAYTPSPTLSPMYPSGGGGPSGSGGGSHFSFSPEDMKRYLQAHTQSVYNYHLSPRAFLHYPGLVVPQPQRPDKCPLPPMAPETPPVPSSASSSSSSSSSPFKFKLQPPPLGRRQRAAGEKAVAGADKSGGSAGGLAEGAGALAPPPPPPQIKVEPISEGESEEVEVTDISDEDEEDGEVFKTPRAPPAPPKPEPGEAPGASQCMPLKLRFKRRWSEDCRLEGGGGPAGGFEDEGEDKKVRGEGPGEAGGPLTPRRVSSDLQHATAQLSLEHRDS
Particulars: protein: recombinant; tags: N-terminal GST; dsDNA, one strand shown. In a few lines:
as §1

Assay [12] deals with T7, ETV3L (Homo sapiens, UniProt Q6ZN32 1-361).
T7 sequence: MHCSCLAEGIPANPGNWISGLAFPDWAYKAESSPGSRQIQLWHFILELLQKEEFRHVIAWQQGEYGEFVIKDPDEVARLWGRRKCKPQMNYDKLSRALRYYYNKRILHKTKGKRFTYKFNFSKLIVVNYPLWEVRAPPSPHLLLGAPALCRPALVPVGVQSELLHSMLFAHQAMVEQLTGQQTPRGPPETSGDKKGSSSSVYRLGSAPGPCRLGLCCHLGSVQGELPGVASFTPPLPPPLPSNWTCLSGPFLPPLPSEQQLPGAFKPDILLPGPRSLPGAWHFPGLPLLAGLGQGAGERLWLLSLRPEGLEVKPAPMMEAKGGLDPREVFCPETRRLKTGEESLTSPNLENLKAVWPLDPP
Particulars: protein: recombinant; tags: N-terminal GST; dsDNA, one strand shown. In a few lines: as §1

For assay [13], the target named is T8, ETS2 (Homo sapiens, UniProt P15036 1-469).
T8 sequence: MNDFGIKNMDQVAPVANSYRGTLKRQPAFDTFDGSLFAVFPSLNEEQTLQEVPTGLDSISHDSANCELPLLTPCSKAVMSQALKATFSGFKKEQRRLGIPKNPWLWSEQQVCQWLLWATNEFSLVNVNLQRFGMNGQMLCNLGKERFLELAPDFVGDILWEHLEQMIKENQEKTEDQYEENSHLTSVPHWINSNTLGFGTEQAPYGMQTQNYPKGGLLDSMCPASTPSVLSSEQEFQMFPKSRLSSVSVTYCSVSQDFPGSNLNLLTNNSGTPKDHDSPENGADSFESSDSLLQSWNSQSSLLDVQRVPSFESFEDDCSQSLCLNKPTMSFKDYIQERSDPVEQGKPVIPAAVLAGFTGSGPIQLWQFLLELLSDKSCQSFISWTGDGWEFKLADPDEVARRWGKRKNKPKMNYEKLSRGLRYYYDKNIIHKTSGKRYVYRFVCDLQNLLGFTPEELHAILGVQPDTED
Particulars: protein: recombinant; tags: N-terminal GST; dsDNA, one strand shown. In a few lines: as §1

The target in assay [14] is T9, SPDEF (Homo sapiens, UniProt O95238 1-335).
T9 sequence: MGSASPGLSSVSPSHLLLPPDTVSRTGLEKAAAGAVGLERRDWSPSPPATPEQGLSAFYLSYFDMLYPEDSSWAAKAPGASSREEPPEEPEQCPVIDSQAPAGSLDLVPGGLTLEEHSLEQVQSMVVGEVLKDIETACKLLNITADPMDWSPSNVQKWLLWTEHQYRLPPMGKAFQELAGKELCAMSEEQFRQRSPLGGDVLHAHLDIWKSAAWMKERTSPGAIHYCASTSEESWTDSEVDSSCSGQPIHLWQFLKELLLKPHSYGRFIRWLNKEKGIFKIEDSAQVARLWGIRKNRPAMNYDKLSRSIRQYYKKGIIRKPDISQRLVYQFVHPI
The conditions noted are these: protein: recombinant; tags: N-terminal GST; dsDNA, one strand shown. In a few lines: as §1

Assay [15] has as its target T10, ETV7 (Homo sapiens, UniProt Q9Y603 1-341).
T10 sequence: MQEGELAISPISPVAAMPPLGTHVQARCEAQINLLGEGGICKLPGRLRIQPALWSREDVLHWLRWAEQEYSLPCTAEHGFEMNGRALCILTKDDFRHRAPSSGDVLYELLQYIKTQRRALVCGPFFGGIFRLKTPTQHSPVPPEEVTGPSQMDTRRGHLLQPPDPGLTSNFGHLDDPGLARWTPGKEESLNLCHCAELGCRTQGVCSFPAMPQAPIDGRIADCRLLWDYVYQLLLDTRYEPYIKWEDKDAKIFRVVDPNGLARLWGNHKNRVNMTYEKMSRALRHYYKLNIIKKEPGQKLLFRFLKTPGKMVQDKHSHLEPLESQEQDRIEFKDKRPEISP
The conditions noted are these: protein: recombinant; tags: N-terminal GST; dsDNA, one strand shown. In a few lines: as §1

In assay [16] the target is T11, ELF5 (Homo sapiens, UniProt Q9UKW6-2 1-255).
T11 sequence: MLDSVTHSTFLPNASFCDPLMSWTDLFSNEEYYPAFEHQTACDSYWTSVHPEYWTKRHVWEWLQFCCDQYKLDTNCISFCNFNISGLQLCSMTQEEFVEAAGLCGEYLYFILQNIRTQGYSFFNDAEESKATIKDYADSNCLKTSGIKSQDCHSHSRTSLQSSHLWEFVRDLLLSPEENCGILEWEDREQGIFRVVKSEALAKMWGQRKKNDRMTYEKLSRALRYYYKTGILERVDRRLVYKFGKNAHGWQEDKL
Particulars: protein: recombinant; tags: N-terminal GST; dsDNA, one strand shown. In a few lines: as §1

The target of assay [17] is T12, ETV3 (Homo sapiens, UniProt P41162-2 1-143).
T12 sequence: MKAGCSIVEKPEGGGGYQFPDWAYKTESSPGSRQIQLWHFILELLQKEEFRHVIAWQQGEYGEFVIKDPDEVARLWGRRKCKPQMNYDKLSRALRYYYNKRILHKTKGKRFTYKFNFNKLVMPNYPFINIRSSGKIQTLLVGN
The conditions noted are these: protein: recombinant; tags: N-terminal GST; dsDNA, one strand shown. In a few lines:
as §1

The target of assay [18] is ETV6 (Homo sapiens, UniProt P41212 1-452). The conditions noted are these: protein: recombinant; tags: N-terminal GST; dsDNA, one strand shown. In short, it runs like this:
as §1

Here are results for one sequence from PMC7862700, “An all-to-all approach to the identification of sequence-specific readers for epigenetic DNA modifications on cytosine”.

Sequence of ETV5 (P41161 whole entry): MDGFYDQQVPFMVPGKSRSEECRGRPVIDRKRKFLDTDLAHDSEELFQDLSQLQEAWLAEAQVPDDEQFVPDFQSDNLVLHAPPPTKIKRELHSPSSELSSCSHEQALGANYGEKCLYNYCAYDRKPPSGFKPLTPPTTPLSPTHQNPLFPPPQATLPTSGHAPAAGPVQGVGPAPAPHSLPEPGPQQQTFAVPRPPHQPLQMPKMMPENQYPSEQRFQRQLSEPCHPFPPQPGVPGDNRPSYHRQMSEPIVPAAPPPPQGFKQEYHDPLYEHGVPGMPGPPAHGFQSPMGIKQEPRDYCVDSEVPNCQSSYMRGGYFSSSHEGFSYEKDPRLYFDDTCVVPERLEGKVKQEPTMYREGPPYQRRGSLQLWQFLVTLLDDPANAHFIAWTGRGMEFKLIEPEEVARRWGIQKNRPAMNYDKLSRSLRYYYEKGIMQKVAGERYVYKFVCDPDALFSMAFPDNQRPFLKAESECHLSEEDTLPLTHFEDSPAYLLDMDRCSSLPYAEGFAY
Sequence of ETV1 (P50549 whole entry): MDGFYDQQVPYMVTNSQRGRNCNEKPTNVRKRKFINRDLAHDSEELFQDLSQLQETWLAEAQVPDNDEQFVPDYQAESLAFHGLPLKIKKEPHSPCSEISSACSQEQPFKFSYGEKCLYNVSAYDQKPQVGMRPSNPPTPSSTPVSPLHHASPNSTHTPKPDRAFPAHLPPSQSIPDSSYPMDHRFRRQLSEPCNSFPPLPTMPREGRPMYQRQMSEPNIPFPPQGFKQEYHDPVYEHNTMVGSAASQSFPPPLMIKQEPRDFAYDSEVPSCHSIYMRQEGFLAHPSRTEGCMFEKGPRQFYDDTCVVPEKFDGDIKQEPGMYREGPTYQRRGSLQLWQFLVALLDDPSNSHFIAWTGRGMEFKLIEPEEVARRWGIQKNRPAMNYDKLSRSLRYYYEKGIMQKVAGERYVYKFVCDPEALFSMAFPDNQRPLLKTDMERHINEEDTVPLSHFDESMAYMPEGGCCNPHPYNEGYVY
Sequence of ETV6 (P41212 whole entry): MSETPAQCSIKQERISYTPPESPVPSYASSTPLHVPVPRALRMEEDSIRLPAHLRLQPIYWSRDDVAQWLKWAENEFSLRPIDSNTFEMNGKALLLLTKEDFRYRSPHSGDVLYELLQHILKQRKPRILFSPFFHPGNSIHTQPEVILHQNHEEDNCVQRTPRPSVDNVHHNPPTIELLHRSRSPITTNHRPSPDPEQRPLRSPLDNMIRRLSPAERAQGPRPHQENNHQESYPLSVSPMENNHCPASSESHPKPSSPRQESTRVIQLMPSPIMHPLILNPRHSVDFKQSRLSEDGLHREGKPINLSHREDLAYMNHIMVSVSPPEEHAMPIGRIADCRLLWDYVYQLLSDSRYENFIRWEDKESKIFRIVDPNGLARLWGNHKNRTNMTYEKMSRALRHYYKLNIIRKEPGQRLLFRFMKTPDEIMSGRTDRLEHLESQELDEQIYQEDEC
Sequence of HSF1 (Q00613 whole entry): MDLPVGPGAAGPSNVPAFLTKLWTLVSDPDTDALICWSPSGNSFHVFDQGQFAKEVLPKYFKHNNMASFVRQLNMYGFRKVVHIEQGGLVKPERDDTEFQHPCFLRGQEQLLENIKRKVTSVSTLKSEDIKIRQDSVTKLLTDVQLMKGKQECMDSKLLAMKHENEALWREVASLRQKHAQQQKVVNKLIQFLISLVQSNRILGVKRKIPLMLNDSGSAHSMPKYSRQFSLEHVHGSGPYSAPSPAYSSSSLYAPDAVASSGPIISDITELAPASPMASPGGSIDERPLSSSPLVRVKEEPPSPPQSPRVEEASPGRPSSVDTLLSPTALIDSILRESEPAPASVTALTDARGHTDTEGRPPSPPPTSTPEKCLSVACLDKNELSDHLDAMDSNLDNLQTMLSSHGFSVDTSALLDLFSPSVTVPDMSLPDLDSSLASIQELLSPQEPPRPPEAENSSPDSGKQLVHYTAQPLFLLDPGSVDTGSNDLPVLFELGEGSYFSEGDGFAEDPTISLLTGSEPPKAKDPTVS
Sequence of CRX (O43186 whole entry): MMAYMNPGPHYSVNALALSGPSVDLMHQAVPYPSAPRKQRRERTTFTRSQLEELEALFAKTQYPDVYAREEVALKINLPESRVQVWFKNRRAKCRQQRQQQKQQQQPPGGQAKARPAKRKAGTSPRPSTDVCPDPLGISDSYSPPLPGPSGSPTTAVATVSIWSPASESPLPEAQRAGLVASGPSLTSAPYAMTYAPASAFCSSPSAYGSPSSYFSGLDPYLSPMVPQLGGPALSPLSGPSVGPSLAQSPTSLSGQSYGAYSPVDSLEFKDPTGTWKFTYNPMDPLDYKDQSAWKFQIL
Sequence of ELF4 (Q99607 whole entry): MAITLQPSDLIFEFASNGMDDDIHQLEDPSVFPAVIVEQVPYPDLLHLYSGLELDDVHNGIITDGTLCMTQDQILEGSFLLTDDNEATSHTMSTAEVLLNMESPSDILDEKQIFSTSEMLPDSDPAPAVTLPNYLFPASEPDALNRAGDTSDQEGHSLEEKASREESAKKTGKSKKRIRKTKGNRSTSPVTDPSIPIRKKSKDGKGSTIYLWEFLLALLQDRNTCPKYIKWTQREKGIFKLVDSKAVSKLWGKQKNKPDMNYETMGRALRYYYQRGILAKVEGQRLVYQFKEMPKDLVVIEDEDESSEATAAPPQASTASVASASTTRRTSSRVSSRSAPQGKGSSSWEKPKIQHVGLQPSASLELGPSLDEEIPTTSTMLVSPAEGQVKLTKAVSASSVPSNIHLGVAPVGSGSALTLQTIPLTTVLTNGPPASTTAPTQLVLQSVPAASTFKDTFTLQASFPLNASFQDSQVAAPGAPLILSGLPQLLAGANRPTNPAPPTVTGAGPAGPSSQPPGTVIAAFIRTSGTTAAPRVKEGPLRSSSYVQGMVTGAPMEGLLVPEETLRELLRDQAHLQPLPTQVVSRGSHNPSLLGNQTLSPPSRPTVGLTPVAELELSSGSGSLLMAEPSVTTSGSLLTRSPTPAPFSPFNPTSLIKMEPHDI

As for AACTCA, the binding signal was 1.26 fold enrichment (6-mer frequency, TF over GST control) in assay [1]; 1.25 fold enrichment (6-mer frequency, TF over GST control) in assay [2]; 1.14 fold enrichment (6-mer frequency, TF over GST control) in assay [3]; 1.2 fold enrichment (6-mer frequency, TF over GST control) in assay [4]; 1.27 fold enrichment (6-mer frequency, TF over GST control) in assay [5]; 1.21 fold enrichment (6-mer frequency, TF over GST control) in assay [6]. The binding signal is 1.22 fold enrichment (6-mer frequency, TF over GST control) in [7]; 1.15 fold enrichment (6-mer frequency, TF over GST control) in assay [8]; 1.12 fold enrichment (6-mer frequency, TF over GST control) in assay [9]; 1.24 fold enrichment (6-mer frequency, TF over GST control) in assay [10]; 1.18 fold enrichment (6-mer frequency, TF over GST control) in assay [11]; 1.18 fold enrichment (6-mer frequency, TF over GST control) in assay [12]. Besides, the binding signal is 1.28 fold enrichment (6-mer frequency, TF over GST control) in assay [13]; 1.22 fold enrichment (6-mer frequency, TF over GST control) in [14]; 1.2 fold enrichment (6-mer frequency, TF over GST control) in assay [15]; 1.22 fold enrichment (6-mer frequency, TF over GST control) in assay [16]; 1.26 fold enrichment (6-mer frequency, TF over GST control) in assay [17]; 1.34 fold enrichment (6-mer frequency, TF over GST control) in [18].
